Measurements: PubChem BioAssay (NCI)
Compounds without any hit were thinned out: in the full panel of roughly 83,000, 20% have a hit.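 The endpoint reported here, percent growth, reads 100 for growth as untreated, 0 for no net growth and -100 for all cells dead.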 Unmarked numbers belong to inactive results. Calls of active or inactive are those of the source. The calls were made as follows: active = growth percent below 10; inactive = the rest.

Columns and labels:
Experiment in all cases: NCI-60 one-dose screen, 48 h (100 = growth as untreated, 0 = no growth, -100 = all killed)
NCI-H23 lung = details: 10 µM unless noted
NCI-H226 lung = details: 10 µM unless noted
NCI-H322M lung = details: 10 µM unless noted
HOP-62 NSCLC = details: 10 µM unless noted
NCI-H460 lung = details: 10 µM unless noted
HOP-92 NSCLC = details: 10 µM
A549/ATCC NSCLC = details: 10 µM unless noted
786-0 renal = details: 10 µM unless noted
COLO 205 colon = details: 10 µM unless noted
DU-145 prostate = details: 10 µM unless noted
K-562 leukemia = details: 10 µM unless noted
MALME-3M melanoma = details: 10 µM unless noted
MDA-MB-231 breast = details: 10 µM unless noted
RXF 393 renal = details: 10 µM unless noted
SF-268 CNS = details: 10 µM unless noted
SF-295 CNS = details: 10 µM unless noted
SF-539 CNS = details: 10 µM unless noted
UACC-257 melanoma = details: 10 µM unless noted
M14 melanoma = details: 10 µM unless noted

N/C(=N\C(N)=N\c1nc2ccccc2s1)c1ccc2ccccc2c1
growth (NCI-H23 lung): 53.2% | growth (NCI-H226 lung): 62.7% | growth (NCI-H322M lung): 96.8% | growth (HOP-62 NSCLC): -28% (active) | growth (NCI-H460 lung): 68.1% | growth (HOP-92 NSCLC): 88.6% | growth (A549/ATCC NSCLC): 9.92% (active) | growth (786-0 renal): 87.9% | growth (COLO 205 colon): 109% | growth (DU-145 prostate): 69% | growth (K-562 leukemia): 69.3% | growth (MALME-3M melanoma): 91.3% | growth (MDA-MB-231 breast): 67.9% | growth (RXF 393 renal): 91.8% | growth (SF-268 CNS): 78.9% | growth (SF-295 CNS): 74.6% | growth (SF-539 CNS): 102% | growth (UACC-257 melanoma): 109% | growth (M14 melanoma): 97.5%

O=C(Nc1ccc2c(ccn2Cc2ccccn2)c1)c1ccnnc1
growth (NCI-H23 lung): 94.6% | growth (NCI-H226 lung): 87.3% | growth (NCI-H322M lung): 98.5% | growth (HOP-62 NSCLC): 76.4% | growth (NCI-H460 lung): 104% | growth (HOP-92 NSCLC): 87.6% | growth (A549/ATCC NSCLC): 91.4% | growth (786-0 renal): 86% | growth (COLO 205 colon): 110% | growth (DU-145 prostate): 89.1% | growth (K-562 leukemia): 99.6% | growth (MALME-3M melanoma): 103% | growth (MDA-MB-231 breast): 71.1% | growth (RXF 393 renal): 59.3% | growth (SF-268 CNS): 81.9% | growth (SF-295 CNS): 94.7% | growth (SF-539 CNS): 97.7% | growth (UACC-257 melanoma): 106% | growth (M14 melanoma): 99.7%

O=C1[C@H]2Cc3c([nH]c4ccccc34)[C@@H](c3ccc(Br)cc3)N2C(=O)CN1C1CCN(CC2CCCCC2)CC1
growth (NCI-H23 lung): -81.3% (active) | growth (NCI-H226 lung): -3.54% (active) | growth (NCI-H322M lung): 16.2% | growth (HOP-62 NSCLC): 10.8% | growth (NCI-H460 lung): -85.7% (active) | growth (HOP-92 NSCLC): -59.4% (active) | growth (A549/ATCC NSCLC): -77.3% (active) | growth (786-0 renal): -94.6% (active) | growth (COLO 205 colon): -90.6% (active) | growth (DU-145 prostate): -49.7% (active) | growth (K-562 leukemia): -63.7% (active) | growth (MALME-3M melanoma): -82.3% (active) | growth (MDA-MB-231 breast): -94.8% (active) | growth (RXF 393 renal): -96% (active) | growth (SF-268 CNS): 22.2% | growth (SF-295 CNS): -61.5% (active) | growth (SF-539 CNS): -89.3% (active) | growth (UACC-257 melanoma): -60.2% (active) | growth (M14 melanoma): -77.2% (active)

CC1(C)CC[C@]2(C(=O)O)CC[C@]3(C)C(=CC[C@@H]4[C@@]5(C)CC/C(=N\OCCC#N)C(C)(C)[C@@H]5CC[C@]43C)[C@@H]2C1
growth (NCI-H23 lung): 98% | growth (NCI-H226 lung): 98% | growth (NCI-H322M lung): 111% | growth (HOP-62 NSCLC): 79.2% | growth (NCI-H460 lung): 93.7% | growth (HOP-92 NSCLC): 123% | growth (A549/ATCC NSCLC): 93.7% | growth (786-0 renal): 80.8% | growth (COLO 205 colon): 111% | growth (DU-145 prostate): 91.8% | growth (K-562 leukemia): 109% | growth (MALME-3M melanoma): 117% | growth (MDA-MB-231 breast): 93% | growth (RXF 393 renal): 66.6% | growth (SF-268 CNS): 84.6% | growth (SF-295 CNS): 102% | growth (SF-539 CNS): 99.2% | growth (UACC-257 melanoma): 108% | growth (M14 melanoma): 98.2%

O=C(O)c1cn(C2CC2)c2cc(N3CCN(C(=O)CN4C(=O)CSC4=O)CC3)c(F)cc2c1=O
growth (NCI-H23 lung): 103% | growth (NCI-H226 lung): 101% | growth (NCI-H322M lung): 101% | growth (HOP-62 NSCLC): 75.8% | growth (NCI-H460 lung): 107% | growth (HOP-92 NSCLC): 104% | growth (A549/ATCC NSCLC): 93.5% | growth (786-0 renal): 94.1% | growth (COLO 205 colon): 113% | growth (DU-145 prostate): 90.5% | growth (K-562 leukemia): 102% | growth (MALME-3M melanoma): 103% | growth (MDA-MB-231 breast): 81.2% | growth (RXF 393 renal): 61.7% | growth (SF-268 CNS): 83.5% | growth (SF-295 CNS): 106% | growth (SF-539 CNS): 88.5% | growth (UACC-257 melanoma): 107% | growth (M14 melanoma): 108%

C=CC(=O)N1CCC=C(c2cc3c(N[C@H](C)c4ccccc4)ncnc3[nH]2)C1
growth (NCI-H23 lung): 83.3% | growth (NCI-H226 lung): 58.5% | growth (NCI-H322M lung): 31% | growth (HOP-62 NSCLC): 58.5% | growth (NCI-H460 lung): 98% | growth (HOP-92 NSCLC): 38% | growth (A549/ATCC NSCLC): 52.1% | growth (786-0 renal): 43.6% | growth (COLO 205 colon): 96% | growth (DU-145 prostate): 42.9% | growth (K-562 leukemia): 37% | growth (MALME-3M melanoma): 101% | growth (MDA-MB-231 breast): 44.4% | growth (RXF 393 renal): -17% (active) | growth (SF-268 CNS): 60.1% | growth (SF-295 CNS): 72% | growth (SF-539 CNS): 74.6% | growth (UACC-257 melanoma): 87.4% | growth (M14 melanoma): 85.9%

CNC(=O)c1cc(-n2ccc3cc(NC(=O)Nc4ccc(N5CCOCC5)c(C(F)(F)F)c4)ccc32)ccn1
growth (NCI-H23 lung): 50.4% | growth (NCI-H226 lung): 73.6% | growth (NCI-H322M lung): 75.5% | growth (HOP-62 NSCLC): 55.7% | growth (NCI-H460 lung): 34.3% | growth (HOP-92 NSCLC): 56% | growth (A549/ATCC NSCLC): 36.4% | growth (786-0 renal): 13.6% | growth (COLO 205 colon): 26.4% | growth (DU-145 prostate): 54.9% | growth (K-562 leukemia): 4.09% (active) | growth (MALME-3M melanoma): 82% | growth (MDA-MB-231 breast): 45.4% | growth (RXF 393 renal): -27.5% (active) | growth (SF-268 CNS): 72.6% | growth (SF-295 CNS): 12.3% | growth (SF-539 CNS): 23.3% | growth (UACC-257 melanoma): 56.8% | growth (M14 melanoma): 23.6%

NC(=O)c1cccc(-n2ccc3cc(NC(=O)Nc4ccc(N5CCOCC5)c(C(F)(F)F)c4)ccc32)n1
growth (NCI-H23 lung): 12.3% | growth (NCI-H226 lung): -3.89% (active) | growth (NCI-H322M lung): 15.8% | growth (HOP-62 NSCLC): 1.56% (active) | growth (NCI-H460 lung): 0.481% (active) | growth (HOP-92 NSCLC): -16.5% (active) | growth (A549/ATCC NSCLC): 10.5% | growth (786-0 renal): -41.8% (active) | growth (COLO 205 colon): -48.3% (active) | growth (DU-145 prostate): 13.2% | growth (K-562 leukemia): -22.9% (active) | growth (MALME-3M melanoma): 12.3% | growth (MDA-MB-231 breast): 16% | growth (RXF 393 renal): -46.4% (active) | growth (SF-268 CNS): 3.3% (active) | growth (SF-295 CNS): -45.7% (active) | growth (SF-539 CNS): -20.5% (active) | growth (UACC-257 melanoma): 35.7% | growth (M14 melanoma): 16.7%
